The values that follow come from PubChem BioAssay (NCATS).

Structures are written as SMILES. Results filed as inconclusive are left out. Unmarked numbers belong to inactive results. Active and inactive are the calls of the source. Unless noted, the call rests on the fitted dose curve; in most records, active means well fitted curve in the direction sought with a large enough effect in the repeat runs; inconclusive means weak or mixed curves; inactive means no such curve, though single readings can be large; an effect the other way counts as inactive or inconclusive.
On the % scale 0 is the no-effect control and ±100 the full control effect.

Sequence of Calcium and integrin-binding protein 1 (Homo sapiens) (Q99828 whole entry, looked up): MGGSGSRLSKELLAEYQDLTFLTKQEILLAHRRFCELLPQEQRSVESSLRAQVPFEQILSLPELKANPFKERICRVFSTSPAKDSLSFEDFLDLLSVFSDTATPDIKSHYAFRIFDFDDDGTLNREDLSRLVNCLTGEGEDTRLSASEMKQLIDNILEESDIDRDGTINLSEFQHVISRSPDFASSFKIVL
Sequence of Cytochrome P450 2D6 (Homo sapiens) (P10635 whole entry, looked up): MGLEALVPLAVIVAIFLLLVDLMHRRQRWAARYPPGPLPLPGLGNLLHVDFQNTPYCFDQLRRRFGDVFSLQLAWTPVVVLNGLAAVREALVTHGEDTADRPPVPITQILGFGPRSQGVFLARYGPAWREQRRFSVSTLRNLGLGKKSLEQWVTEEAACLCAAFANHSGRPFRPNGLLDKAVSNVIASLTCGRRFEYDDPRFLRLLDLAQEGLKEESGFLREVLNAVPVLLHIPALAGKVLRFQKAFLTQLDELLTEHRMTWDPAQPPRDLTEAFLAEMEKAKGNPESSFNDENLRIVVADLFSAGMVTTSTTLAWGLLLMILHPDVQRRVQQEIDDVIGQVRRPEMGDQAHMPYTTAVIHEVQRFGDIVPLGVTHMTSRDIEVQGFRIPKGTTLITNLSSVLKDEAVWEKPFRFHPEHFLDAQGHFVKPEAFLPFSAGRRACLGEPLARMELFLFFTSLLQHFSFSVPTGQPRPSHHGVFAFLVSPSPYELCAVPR
Sequence of Cytochrome P450 2C9 (Homo sapiens) (P11712 whole entry, looked up): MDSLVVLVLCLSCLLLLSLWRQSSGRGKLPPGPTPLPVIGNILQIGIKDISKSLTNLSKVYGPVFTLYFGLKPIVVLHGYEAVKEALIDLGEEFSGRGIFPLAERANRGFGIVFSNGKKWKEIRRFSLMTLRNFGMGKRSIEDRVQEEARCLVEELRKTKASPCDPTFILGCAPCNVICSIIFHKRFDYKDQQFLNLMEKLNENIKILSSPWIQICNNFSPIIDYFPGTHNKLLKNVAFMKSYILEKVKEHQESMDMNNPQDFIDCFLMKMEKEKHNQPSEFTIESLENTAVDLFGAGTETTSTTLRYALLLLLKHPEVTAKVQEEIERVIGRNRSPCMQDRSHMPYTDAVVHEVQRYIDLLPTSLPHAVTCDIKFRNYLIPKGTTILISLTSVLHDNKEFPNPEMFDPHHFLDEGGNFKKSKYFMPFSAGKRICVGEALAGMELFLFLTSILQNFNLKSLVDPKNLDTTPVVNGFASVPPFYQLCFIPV

The first assay has as its target Calcium and integrin-binding protein 1 (Homo sapiens) (UniProt Q99828). As to the kind of experiment: Primary qHTS for Identification of Calcium Integrin Binding Protein 1 (CIB1) Competitor (AID 1508620; active means well fitted curve in the direction sought with a large enough effect; an effect the other way counts as inactive or inconclusive;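 further: GST tagged CIB1 binding a fluorescein labelled alphaIIb integrin peptide tracer; top concentration of the series differs between compounds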). The note with it: CIB1-GST / FITC-alphaIIb peptide fluorescence polarization; series mostly up to 114 µM; activity change, negative = inhibition: at the top concentration. In outline: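 Fluorescence polarization competition: CIB1-GST (1 uM final) preincubated with compound 15 min at room temperature, then FITC-labeled alphaIIb peptide (100 nM final) added for another 15 min. Polarization read at Ex 480/Em 540.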
For orientation: In qHTS, concentration-response curves come from the screen itself.
Turning to `CC(=O)OC[C@]12[C@H](OC(C)=O)C(=O)[C@@H]3[C@@H](O)[C@@]14O[C@@]3(C)COC(=O)c1cccnc1[C@@H](C)[C@H](C)C(=O)O[C@@H]([C@H](OC(C)=O)[C@@H]2OC(C)=O)[C@]4(C)O`, the “activity change, negative = inhibition” value is 0.157% [at 30.2 µM].
With `Cc1c(N[C@@H](c2nnc(-c3ccc(C#N)cc3)o2)[C@H](C)O)ccc(C#N)c1Cl`, the “activity change, negative = inhibition” value is -1.27%.
Still for that read-out and setting: in the case of `COc1ccc2c(c1)c(CCN(C)C)cn2S(=O)(=O)c1ccccc1` it was -0.255%.

The target in the next assay is Cytochrome P450 2D6 (Homo sapiens) (UniProt P10635). The experiment in a line: Cytochrome P450 family 2 subfamily D member 6 (CYP2D6) small molecule antagonists: luciferase biochemical (cell-free) qHTS assay (AID 1645840). Further: nearly all actives have a fitted effect of over 55% in size. Further: potency means the concentration at half of the fitted maximal effect. The note with it: P450-Glo CYP2D6 enzyme, luciferin luminescence, 1 h; series mostly up to 57.4 µM; activity change, negative = inhibition: at the top concentration. In outline:
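P450-Glo CYP2D6 system: proluciferin substrate converted by enzyme to luciferin, read by luminescence proportional to activity. Enzyme-substrate mix with compound 10 min at room temperature, then NADPH regeneration 1 h before detection reagent.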
Turning to `CC(C)[C@H](NC(=O)c1nn(Cc2ccc(F)cc2)c2ccccc12)C(N)=O`, the Potency was 16.9 µM (active).
The same measure, in the same setting: the value for `CN1C(=O)[C@@H](Cc2c[nH]c3ccccc23)N=C(c2ccccc2F)c2ccccc21` was 9.52 µM (active).
Regarding `CCCCCn1cc(C(=O)Oc2cccc3cccnc23)c2ccccc21`, the “activity change, negative = inhibition” value is -4.03%.
In the case of `CN=C(NS(=O)(=O)c1ccc(Cl)cc1)N1C[C@H](c2ccccc2)C(c2ccc(Cl)cc2)=N1`, the “activity change, negative = inhibition” value is -23.5%.
With `CN(C(=O)C(c1ccccc1)c1ccccc1)[C@H](CN1CC[C@H](O)C1)c1ccccc1`, the Potency is 0.122 µM (active).
Turning to `Cc1ccc2c(c1)[C@H]1CN(C)CC[C@H]1N2C(=O)CSc1nnnn1-c1ccc(Cl)cc1`, the Potency is 10.7 µM (active).
The same measure, in the same setting: the value for `Fc1cc(F)c2c(c1)C1C=CCC1C(c1cccnc1)N2` (stereo not drawn) was 23.9 µM (active); that for `CCCN(CCC)[C@@H]1CCc2ccc3[nH]c(C#N)cc3c2C1` was 0.338 µM (active); that for `c1ccc([C@@H]2C[C@H]2NC2CCNCC2)cc1` was 10.7 µM (active).
Regarding `COc1ccc2c(c1)c(CCN(C)C)cn2S(=O)(=O)c1ccccc1`, the Potency is 1.51 µM (active).

A further assay deals with Cytochrome P450 2C9 (Homo sapiens) (UniProt P11712). As to the kind of experiment: Cytochrome P450 family 2 subfamily C member 9 (CYP2C9) small molecule antagonists: luciferase biochemical (cell-free) qHTS assay (AID 1645842). Further: nearly all actives have a fitted effect of over 55% in size. Further: potency means the concentration at half of the fitted maximal effect. The note with it: P450-Glo CYP2C9 enzyme assay, luciferin luminescence; series mostly up to 57.4 µM; activity change, negative = inhibition: at the top concentration. In outline:
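P450-Glo CYP2C9 system: proluciferin substrate with enzyme in mix containing 0.4% BSA, 10 min at room temperature, then NADPH regeneration solution added and incubated 1 h at 37C. Detection reagent stopped reaction; luminescence read after 20 min as RLU.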
For the molecule `CC(C)[C@H](NC(=O)c1nn(Cc2ccc(F)cc2)c2ccccc12)C(N)=O`, the Potency is 6.74 µM (active).
Same read-out and setting: in the case of `CN1C(=O)[C@@H](Cc2c[nH]c3ccccc23)N=C(c2ccccc2F)c2ccccc21` it was 6.74 µM (active); in that of `CCCCCn1cc(C(=O)Oc2cccc3cccnc23)c2ccccc21`, 3.38 µM (active).
As for `CN=C(NS(=O)(=O)c1ccc(Cl)cc1)N1C[C@H](c2ccccc2)C(c2ccc(Cl)cc2)=N1`, the “activity change, negative = inhibition” value was 9.38%.
Same read-out and setting: in the case of `CN(Cc1cccc(-c2ccncc2)c1)C(=O)Oc1ccc(-c2ccc(C(N)=O)cc2)cc1` it was -2.63%; in that of `CN(C(=O)C(c1ccccc1)c1ccccc1)[C@H](CN1CC[C@H](O)C1)c1ccccc1`, -25%.
On to `CCOc1ccc(Oc2ccc(OCc3cc(F)ccc3F)cc2)c(N)c1`, for which the Potency is 10.7 µM (active).
As for `Cc1ccc2c(c1)[C@H]1CN(C)CC[C@H]1N2C(=O)CSc1nnnn1-c1ccc(Cl)cc1`, the “activity change, negative = inhibition” value was -11%.
As for `Fc1cc(F)c2c(c1)C1C=CCC1C(c1cccnc1)N2` (stereo not drawn), the Potency is 5.35 µM (active).
For the molecule `COc1ccc2c(c1)c(CCN(C)C)cn2S(=O)(=O)c1ccccc1`, the Potency is 15.1 µM (active).
